We go through 13 compounds from PubChem BioAssay.

Experiment [1] is described as follows: resazurin metabolic signal in HepG2 cells – cell-based, resazurin fluorescence, 24 h, PK04 Diversity Set, profiling panel (AID 1172). Note: test concentration not given here. Particulars: HepG2 viability, higher = more signal. (In general: Alamar Blue is a resazurin reagent that responds to reducing activity.)
Experiment [2] in a line: budding yeast growth changes without added modifier – OD600, strain BY4716, 24 h, basal condition, primary screen (AID 1173). Particulars: S. cerevisiae BY4716 growth, OD600, 24 h; higher = more signal, called active from +8 up or from −8 down.
A short description of experiment [3]: viability profiling in MM1S myeloma cells – cell-based, resazurin fluorescence, basal, 24 h, PK04 Diversity Set, profiling panel (AID 1174).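 Note: MM1S multiple myeloma cell line; test concentration not given here.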 Particulars: higher = more signal, called active from +8 up or from −8 down.
The target of experiment [4] is Dihydroorotate dehydrogenase (quinone), mitochondrial (Plasmodium falciparum (isolate 3D7)) (UniProt Q08210). Nature of the experiment: inhibition of P. falciparum DHODH – biochemical, C-terminal His tag, absorbance 600 nm, primary screen (AID 1175).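 Note: recombinant parasite enzyme with a five histidine tag at its C terminus; test concentration not given here.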 Particulars: PfDHODH enzyme, DCIP absorbance 600 nm; higher = more signal, called active from +8 up or from −8 down.
Experiment [5] can be described thus: inhibition of PAO1 biofilm formation – strain PAO1, LB-PBS medium, absorbance 600 nm, primary screen (AID 1176). Note: test concentration not given here. Particulars: P. aeruginosa PAO1 growth/biofilm, A600, 12 h; higher = more signal.
Experiment [6] can be described thus: growth modulation of vineyard yeast isolate – strain RM11-1a, OD600, basal, 24 h, primary screen (AID 1177).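 Note: cultures grown under basal conditions with no added stressor; test concentration not given here.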 To be noted: S. cerevisiae RM11-1a growth, OD600, 24 h; higher = more signal, called active from +8 up or from −8 down.
Experiment [7] can be described thus: growth of efflux-deficient E. coli DRC39 – strain DRC39, OD650, 24 h, E. coli filamentation inducers, primary screen (AID 1178).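 Note: growth measured as culture turbidity by optical density at 650 nm; test concentration not given here.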 To be noted: E. coli DRC39 acrAB, higher = more signal, called active from +8 up or from −8 down.
A short description of experiment [8]: growth of efflux-deficient E. coli DRC39 – strain DRC39, OD650, 48 h, E. coli filamentation inducers, primary screen (AID 1179).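 Note: screen aims at cell division blockers that make cells filament.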 Particulars: E. coli DRC39 delta-acrAB growth, higher = more signal, called active from +8 up or from −8 down.
Experiment [9] is described as follows: viability profiling in RPMI8226 myeloma cells – cell-based, resazurin fluorescence, basal, 24 h, PK04 Diversity Set, profiling panel (AID 1180).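 Note: RPMI8826 multiple myeloma cell line at 5000 cells per well; test concentration not given here.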 Particulars: higher = more signal.
The target of experiment [10] is E3 ubiquitin-protein ligase XIAP (Homo sapiens) (UniProt P98170). Nature of the experiment: small molecules binding XIAP protein – biophysical, small-molecule microarray, fluorescence 635 nm, primary screen (AID 1181).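 Note: score merges 667 nm emission and signal to noise over triplicate slides.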 Particulars: higher = more signal.

SMILES strings stand for the structures. Activity calls are given as the source filed them. Unless noted, the rule behind the calls is not given here.

Chain of E3 ubiquitin-protein ligase XIAP (Homo sapiens) (P98170 whole entry, looked up): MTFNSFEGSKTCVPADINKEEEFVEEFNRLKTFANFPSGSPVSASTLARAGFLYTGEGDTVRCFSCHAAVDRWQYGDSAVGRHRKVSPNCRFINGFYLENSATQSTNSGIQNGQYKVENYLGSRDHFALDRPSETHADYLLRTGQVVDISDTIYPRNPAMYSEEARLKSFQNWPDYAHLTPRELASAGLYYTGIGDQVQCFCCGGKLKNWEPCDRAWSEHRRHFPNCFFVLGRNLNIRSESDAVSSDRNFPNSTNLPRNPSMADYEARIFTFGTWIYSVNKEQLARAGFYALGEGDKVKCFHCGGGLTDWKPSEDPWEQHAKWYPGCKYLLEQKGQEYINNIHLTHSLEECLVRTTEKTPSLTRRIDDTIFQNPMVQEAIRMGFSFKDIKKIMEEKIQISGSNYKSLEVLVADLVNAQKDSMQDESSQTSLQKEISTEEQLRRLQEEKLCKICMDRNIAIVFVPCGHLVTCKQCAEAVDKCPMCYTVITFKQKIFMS
Chain of Dihydroorotate dehydrogenase (quinone), mitochondrial (Plasmodium falciparum (isolate 3D7)) (Q08210 whole entry, looked up): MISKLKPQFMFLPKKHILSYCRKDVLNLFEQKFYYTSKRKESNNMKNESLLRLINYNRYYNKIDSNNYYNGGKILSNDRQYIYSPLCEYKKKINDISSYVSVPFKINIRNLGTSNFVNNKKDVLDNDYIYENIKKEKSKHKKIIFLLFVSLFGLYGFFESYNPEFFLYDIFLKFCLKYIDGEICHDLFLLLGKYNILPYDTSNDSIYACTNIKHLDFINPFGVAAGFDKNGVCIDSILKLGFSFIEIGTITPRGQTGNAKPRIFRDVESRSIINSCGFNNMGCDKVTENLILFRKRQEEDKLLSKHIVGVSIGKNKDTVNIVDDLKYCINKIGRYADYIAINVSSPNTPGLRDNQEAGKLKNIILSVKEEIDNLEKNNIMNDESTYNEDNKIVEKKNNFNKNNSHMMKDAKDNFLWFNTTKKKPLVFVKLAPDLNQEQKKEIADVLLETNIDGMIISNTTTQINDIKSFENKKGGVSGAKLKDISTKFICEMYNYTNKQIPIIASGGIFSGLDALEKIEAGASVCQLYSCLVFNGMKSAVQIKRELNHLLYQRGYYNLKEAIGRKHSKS

Consider `[N-]=[N+]=NCc1ccccc1[C@H]1OC(c2ccc(OCCCO)cc2)=N[C@@]1(Cc1ccccc1N=[N+]=[N-])C(N)=O`, for which the z-score is 0.794 in experiment [1]; -2.02 (inactive) in [2]; 0.393 (inactive) in experiment [3]; -0.0963 (inactive) in experiment [5]; 0.77 (inactive) in experiment [6]; 0.0162 (inactive) in [7]. For the same compound, the figures for the z-score in experiment [8] and in [9] were 0.394 (inactive) and -0.103, respectively. The composite z-score is -0.0773 (inactive) in [4] and -0.0773 in experiment [10].

As for `CCCCCN1CC=CC23O[C@@H]4/C=C\CCCOC(=O)C4[C@H]2C(=O)N(CCCCCO)[C@@H]3C1=O` (stereo not given in full), the z-score in experiment [1] was 0.809; in experiment [2], -1.17 (inactive); in experiment [3], 1.33 (inactive); in [5] it was 0.0962 (inactive); in experiment [6], -1.08 (inactive); in [7] it was 0.279 (inactive). Also, the values for the z-score in experiment [8] and in [9] were -0.0568 (inactive) and 1.33, respectively. The figures for the composite z-score in experiment [4] and in experiment [10] were -0.869 (inactive) and 0.165, respectively.

Consider `COCCOC(=O)N1C(=O)[C@@]2(c3cc(C#CCNC(N)=O)ccc31)[C@H](c1ccccc1OCCO)N1[C@H](c3ccccc3)[C@H](c3ccccc3)OC(=O)[C@H]1[C@@H]2C(=O)N1CCCCCCC1`, for which the z-score in [1] is 0.875; in experiment [2], 1 (inactive); in experiment [3], 0.723 (inactive); in experiment [5], 2.91 (inactive); in experiment [6] it was 1.09 (inactive); in experiment [7], -0.256 (inactive). Also, the z-score is -0.276 (inactive) in experiment [8] and -0.55 in [9]. Also, the composite z-score was -0.321 (inactive) in experiment [4] and -0.0143 in [10].

As for `COCCOC(=O)N1C(=O)[C@@]2(c3cc(C#CCCO)ccc31)[C@H](c1ccc(O)cc1)N1[C@H](c3ccccc3)[C@H](c3ccccc3)OC(=O)[C@H]1[C@@H]2C(=O)NC[C@H](O)c1ccccc1`, the z-score was 1.63 in [1]; 0.597 (inactive) in [2]; 0.763 (inactive) in [3]; 1.66 (inactive) in experiment [5]; 1.06 (inactive) in [6]; 1.04 (inactive) in [7]. Also, the z-score was 1.67 (inactive) in [8] and 1.2 in [9]. The values for the composite z-score in [4] and in experiment [10] were 0.612 (inactive) and 0.0256, respectively.

Take `COC(=O)C(CC#Cc1ccc2c(c1)[C@]1(C(=O)N2)[C@H](C(=O)N2CCN(c3ncccn3)CC2)[C@H]2C(=O)O[C@H](c3ccccc3)[C@H](c3ccccc3)N2[C@@H]1c1ccc(O)cc1)C(=O)OC`: the z-score was -0.146 in experiment [1]; 0.586 (inactive) in experiment [2]; 0.235 (inactive) in [3]; 1.67 (inactive) in experiment [5]; 1.25 (inactive) in [6]; 0.167 (inactive) in [7]. The z-score in experiment [8] is 0.26 (inactive); in experiment [9], -1.47. The composite z-score in experiment [4] was -15.3 (active); in experiment [10], 0.309.

Turning to `CCOC(=O)C1=C[C@@H](C(C)(C)C)N(S(=O)(=O)c2ccc(C)cc2)[C@H]1c1ccc(OC)cc1`, the z-score in [1] was -0.294; in experiment [2] it was 1.9 (inactive); in experiment [3], -0.0789 (inactive); in experiment [5] it was -0.473 (inactive); in experiment [6] it was 1.88 (inactive); in experiment [7], 0.33 (inactive). Further, the results for the z-score in experiment [8] and in [9] were -0.27 (inactive) and -1.23, respectively. Further, the composite z-score is -0.0972 (inactive) in experiment [4] and -0.149 in [10].

With `C=C1C(=O)C=C2CN(C(=O)c3ccccc3)[C@@](Cc3ccc(F)cc3)(C(=O)OC)[C@@H]12`, the z-score is -6.48 in [1]; -11.8 (active) in experiment [2]; -9.98 (active) in [3]; 0.439 (inactive) in [5]; -2.19 (inactive) in experiment [6]; 0.322 (inactive) in experiment [7]. For the same compound, the z-score in [8] was -1.8 (inactive); in [9] it was -7.28. Besides, the composite z-score in [4] is -1.67 (inactive); in experiment [10], 0.154.

Turning to `Cc1ccc(S[C@]2(C(=O)NCC(C)C)CC(=O)N(C(C)C)[C@@H]2c2ccc(CO)cc2I)cc1`, the z-score in [1] is -0.16; in experiment [2], -2.09 (inactive); in [3], -1.52 (inactive); in [5], -0.288 (inactive); in [6] it was -0.91 (inactive); in experiment [7], 0.485 (inactive). Also, the z-score is -0.117 (inactive) in experiment [8] and -1.8 in experiment [9]. In addition, the composite z-score in experiment [4] is -0.332 (inactive); in experiment [10] it was -0.128.

With `C[N+](C)(C)CCCC[C@@H]1NC(=O)[C@H]2C[C@@H](C(=O)O)[C@@H](c3ccc(O)cc3)N2C1=O`, the z-score was 0.363 in [1]; -1.58 (inactive) in experiment [2]; 1.03 (inactive) in experiment [3]; 0.475 (inactive) in [5]; -0.944 (inactive) in experiment [6]; 1.38 (inactive) in experiment [7]. Besides, the z-score in experiment [8] is 1.57 (inactive); in experiment [9] it was 0.925. The results for the composite z-score in experiment [4] and in experiment [10] were -0.406 (inactive) and -0.0595, respectively.

As for `COC(=O)C(CC#Cc1ccc2c(c1)[C@]1(C(=O)N2)[C@H](C(=O)N2CCCCCCC2)[C@H]2C(=O)O[C@H](c3ccccc3)[C@H](c3ccccc3)N2[C@@H]1c1ccc(OCCO)cc1)C(=O)OC`, the z-score in experiment [1] is 0.883; in [2] it was 1.43 (inactive); in experiment [3], 0.229 (inactive); in [5] it was 2.05 (inactive); in experiment [6], 0.415 (inactive); in experiment [7], 0.0679 (inactive). In addition, the z-score in experiment [8] was -0.878 (inactive); in experiment [9] it was 0.0283. Also, the composite z-score in experiment [4] was -1.22 (inactive); in experiment [10], 2.59.

As to `O=C(NC1CC1)[C@@H]1c2ccccc2C(=O)N(C2CCCCC2)[C@H]1c1ccc(CO)cc1`, the z-score in experiment [1] was -0.358; in experiment [2], 0.678 (inactive); in experiment [3], -1.27 (inactive); in experiment [5], 0.292 (inactive); in experiment [6] it was -0.456 (inactive); in [7], -0.185 (inactive). Moreover, the z-score was 0.138 (inactive) in experiment [8] and -0.166 in experiment [9]. Also, the figures for the composite z-score in [4] and in [10] were -0.245 (inactive) and -0.323, respectively.

Regarding `COc1ccc([Si](C)(C)[C@H]2[C@H](CC(=O)N3CCC[C@H]3CO)O[C@@]3(C(=O)N(C)c4ccccc43)[C@@H]2C)cc1`, the z-score in experiment [1] was -0.395; in experiment [2], 0.264 (inactive); in experiment [3], -0.212 (inactive); in experiment [5], 1.32 (inactive); in experiment [6], 0.554 (inactive); in [7] it was 0.133 (inactive). The z-score in experiment [8] was -0.0566 (inactive); in experiment [9], -0.418. Further, the composite z-score in experiment [4] is -0.269 (inactive); in [10], 0.0473.

As for `C=CCNC(=O)[C@H]1[C@@H]2C(=O)O[C@@H](c3ccccc3)[C@@H](c3ccccc3)N2[C@@H](c2ccc(OCCO)cc2)[C@]12C(=O)N(C(=O)OCCOC)c1ccc(C#CCNC(N)=O)cc12`, the z-score in experiment [1] was 0.263; in experiment [2] it was 1.88 (inactive); in experiment [3] it was 0.31 (inactive); in experiment [5] it was 1.45 (inactive); in experiment [6], 3.01 (inactive); in experiment [7] it was 1.45 (inactive). For the same compound, the z-score in experiment [8] was 1.24 (inactive); in [9], 1.09. Moreover, the composite z-score was -0.193 (inactive) in [4] and 0.0313 in experiment [10].
